# Bioassay records from PubChem BioAssay.
# Shown are actives, neighbours in structure and some others; about 3.8% of the full set was active somewhere.
# ADAM10 inh: inhibitors of human ADAM10. O14672. recombinant ADAM10, EDANS/DABCYL FRET peptide cleavage, 3 h. actives 0.62% (n = 370,000). inhibition, % at 7 µM;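 active means inhibition above a per-campaign cutoff equal to the mean of compounds falling between control-based bounds plus 3 SD, cut at about 20% in these data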;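 further: 0% = DMSO wells while the 100% control is not disclosed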
# KLK7 zymogen act: activates the human kallikrein-7 zymogen; P49862; purified proKLK7, EDANS-DABCYL substrate fluorescence; 100% is mature enzyme control, 0% vehicle; activation, % at 7 µM; actives 0.9% (n = 370,000);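 active means activation above the mean of all tested compounds plus 3 SD, computed per campaign excluding outliers beyond control limits, cut at about 13% in these data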
# Target sequence (P49862 whole entry, looked up): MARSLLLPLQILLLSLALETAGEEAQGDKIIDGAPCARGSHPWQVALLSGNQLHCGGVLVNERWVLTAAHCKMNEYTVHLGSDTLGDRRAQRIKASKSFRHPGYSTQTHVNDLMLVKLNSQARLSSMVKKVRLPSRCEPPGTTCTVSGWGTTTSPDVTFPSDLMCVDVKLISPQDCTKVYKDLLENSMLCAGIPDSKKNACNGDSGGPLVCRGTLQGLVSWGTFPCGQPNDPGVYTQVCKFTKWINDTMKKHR
# FGF22 binding: FGF22 (human) thermal shift binding. Q9HCT0. recombinant FGF22 thermal shift, SYPRO orange fluorescence; percent of sucrose octasulfate shift, DMSO zero. activity (Tm shift, normalised), % at 9.99 µM. actives 1.5% (n = 340,000). AID 651658;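 active means mean Tm shift, scaled 0 neutral to 100 positive control, at about 1.3% or above, every replicate too, limit read from the data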
# Target sequence (Q9HCT0 whole entry, looked up): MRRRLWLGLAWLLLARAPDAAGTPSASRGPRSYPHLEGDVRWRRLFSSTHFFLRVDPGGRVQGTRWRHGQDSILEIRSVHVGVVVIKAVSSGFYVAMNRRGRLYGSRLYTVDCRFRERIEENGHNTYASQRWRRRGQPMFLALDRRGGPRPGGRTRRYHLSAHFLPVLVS
# ADAM17 inh: ADAM17 inhibition, QFRET primary screen. P78536. recombinant ADAM17, EDANS/DABCYL FRET peptide cleavage. inhibition, % at 6.95 µM. actives 0.83% (n = 370,000). AID 720648;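 active means inhibition above the mean of compounds lying between control limits plus 3 SD, set per campaign, cut at about 8.5% in these data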;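 further: 0% = DMSO-only wells as the low control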
# Ecoli rRNA inh: selective bacterial rRNA inhibition in E. coli; E. coli WT GFP vs humanized-ribosome RFP mutants, fluorescence, 24 h; active compounds read low; DMSO median 0, no signal -100; GFP signal change (wild-type ribosome), % (concentration not given with the values); actives 1.6% (n = 350,000); AID 720706;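 active means significant combined selectivity score with lowered wild-type GFP, culture density cut under 30%, mutant RFP and density less affected; inactive means any of these conditions unmet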
# ADAM10 confirm: confirmation of inhibitors of human ADAM10; shares compounds with ADAM10 inh; ADAM10 QFRET peptide cleavage, EDANS fluorescence; inhibition, % at 6.95 µM; AID 743208; actives 1% (n = 2,100);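 active means inhibition above about 20% chosen separately for each screening run, limit read from the data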;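 further: 0% = DMSO wells and 100% = marimastat wells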
# ADAM17 counter: ADAM17 inhibition, counter-screen for ADAM10 exosite hits | ADAM17 QFRET peptide cleavage, EDANS fluorescence | inhibition, % at 6.95 µM | actives 0.5% (n = 2,100) | shares compounds with ADAM10 inh;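 active means mean triplicate inhibition above the solvent-only control wells' mean plus 3 SD, cut at about 12% in these data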;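 further: 0% = DMSO wells and 100% = marimastat wells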
# ADAM10 ctr: inhibits human ADAM10 in ADAM17 exosite counter-screen; shares compounds with ADAM17 inh; recombinant ADAM10, EDANS/DABCYL FRET peptide cleavage, 3 h; inhibition, % at 6.95 µM; actives 47% (n = 2,900); AID 743256;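 active means mean inhibition over the triplicate runs exceeds the activity threshold set in the earlier primary screen, cut at about 20% in these data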;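 further: 0% = DMSO wells and 100% = marimastat wells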
# ADAM17 confirm: confirmation of inhibitors of human ADAM17 | actives 65% (n = 2,900) | shares compounds with ADAM17 inh | AID 743257 | inhibition, % at 6.95 µM | recombinant ADAM17, EDANS/DABCYL QFRET peptide cleavage;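 active means mean inhibition across replicates above the hit cutoff set in the primary screen, cut at about 8.5% in these data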;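 further: 0% = DMSO wells and 100% = marimastat wells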
# Starred values were filed as active, the others as inactive; . = no result shown.
SMILES,ADAM10 inh,KLK7 zymogen act,FGF22 binding,ADAM17 inh,Ecoli rRNA inh,ADAM10 confirm,ADAM17 counter,others
CSc1nnc(CSCc2ccc(Cl)cc2Cl)n1-c1ccccc1,23*,0,.,5,.,0,0,
CC1C(=O)C(C)C(c2cc(Br)ccc2O)NC1c1cc(Br)ccc1O (centres undefined),34*,0,0,15*,-40,10,3,ADAM10 ctr=-257;ADAM17 confirm=-22
COc1ccc(C(O)c2nc(-c3ccc4ccccc4c3)cs2)cc1 (centres undefined),42*,0,0,20*,1,6,3,ADAM10 ctr=21*;ADAM17 confirm=14*
C[C@H]1CN([C@@H](C)CO)C(=O)c2cc(C#CCc3ccccc3)cnc2O[C@H]1CN(C)Cc1ccccc1,.,.,-1,.,-34,.,.,
Cc1ccc(C)c(N2CCN(S(=O)(=O)c3ccc4c(c3)NC(=O)CS4)CC2)c1,20*,0,0,12*,4,8,2,ADAM10 ctr=34*;ADAM17 confirm=18*
CO[C@H]1CC[C@@H]2CCN(C)C(=O)[C@@H](C)[C@@H](OC)CN(C)C(=O)c3cccc(C#N)c3OC[C@@H]1O2,.,.,0,.,-3,.,.,
C/C=C/c1ccc([C@H]2[C@@H](CO)N(C(C)=O)C23CN(C(=O)NC2CCCCC2)C3)cc1,.,.,0,.,1,.,.,
CCOC(=O)CSc1nc2ccc(N)cc2s1,1,0,.,-4,.,.,.,
CCOC(=O)c1c(-c2ccccc2)csc1NC(=O)CSc1nc(N)cc(N)n1,26*,1,.,13*,.,5,1,ADAM10 ctr=11;ADAM17 confirm=9.8*
CO[C@H]1CN(C)C(=O)c2cc(NC(=O)NC3CCCC3)ccc2OC[C@H](C)NC[C@@H]1C,.,.,.,.,3,.,.,
COc1ccccc1C(CCNS(=O)(=O)c1ccc(C)cc1)c1ccco1 (centres undefined),21*,-1,0,9.3*,-21,5,2,ADAM10 ctr=27*;ADAM17 confirm=18*
C[C@@H]1CCCCO[C@H](CN(C)Cc2ccc(C(=O)O)cc2)[C@@H](C)CN([C@@H](C)CO)C(=O)c2cc(NC(=O)Nc3ccc4c(c3)OCO4)ccc2O1,.,.,0,.,1,.,.,
CCN(CC)c1ccc(NC(=O)COC(=O)CSc2ccc(Br)cc2C)cc1,26*,0,0,20*,-1,13,6,ADAM10 ctr=41*;ADAM17 confirm=23*
CC(=O)N1[C@H](CO)[C@H](c2ccc(-c3cccnc3)cc2)[C@@H]1CNC(=O)C1CC1,.,.,.,.,2,.,.,
C[C@@H]1CN([C@@H](C)CO)C(=O)c2cc(NC(=O)NC3CCCCC3)ccc2O[C@@H](C)CCCCO[C@H]1CN(C)Cc1ccc(C(F)(F)F)cc1,.,.,0,.,-2,.,.,
C[C@H](NC(=O)c1nc[nH]c1C(=O)N[C@@H](C)C(=O)OC(C)(C)C)C(=O)OCc1ccccc1,10,0,0,3,8,.,.,
O=C(CC1CC1)N1[C@@H](CO)[C@H](c2ccccc2)C12CN(Cc1ccncc1)C2,.,.,.,.,4,.,.,
O=C(c1ccccc1)N1CC(=O)N2[C@@H](CO)[C@H](c3ccc(/C=C/c4ccccc4)cc3)[C@@H]2C1,.,.,.,.,9,.,.,
Cc1ccc(-c2ccc3c(c2)O[C@H](CN(C)C(=O)Nc2ccccc2)[C@H](C)CN([C@@H](C)CO)S3(=O)=O)cc1,.,.,1,.,-6,.,.,
C[C@H]1CN([C@@H](C)CO)C(=O)c2cc(NC(=O)Nc3ccc(F)cc3)ccc2O[C@@H]1CN(C)Cc1ccccc1,.,.,0,.,5,.,.,
Cc1ccc(OC(C)C(=O)Nc2ccc(C)c(S(=O)(=O)Nc3ccc(C)cc3C)c2)cc1 (centres undefined),24*,0,.,12*,.,10,3,ADAM10 ctr=28*;ADAM17 confirm=15*
C=CCC[C@@H](Cc1ccc(F)cc1)C(=O)OC[C@@H](Cc1c[nH]c2ccccc12)NC(=O)[C@H](CC=C)CC(=O)N(CCO)Cc1ccccc1,40*,0,0,17*,6,13,3,ADAM10 ctr=69*;ADAM17 confirm=26*
C=CCNS(=O)(=O)c1cccc(C(C)=O)c1,7,1,.,4,.,.,.,
O=C(OCc1c(-c2ccccc2)ncc2ccccc12)c1ccc(Br)cc1,4,1,0,1,6,.,.,
O=C(NCc1nnc(SCC(=O)N2CCc3ccccc32)o1)c1ccco1,-1,0,43*,-1,8,.,.,
SMILES,ADAM10 inh,KLK7 zymogen act,FGF22 binding,ADAM17 inh,Ecoli rRNA inh,ADAM10 confirm,ADAM17 counter,others
O=C(Nc1cccc2ccccc12)c1ccc(OC(=S)N2CCOCC2)cc1,21*,0,.,9.7*,.,5,3,ADAM10 ctr=16;ADAM17 confirm=11*
CCC(=C(c1ccc(OC)cc1)c1ccc(OC)cc1)c1cn(CC(O)CN2CCN(C)CC2)c2ccccc12 (centres undefined),25*,0,.,1,.,5,2,
Cc1ccc(S(=O)(=O)N(CC(=O)Nc2cccc([N+](=O)[O-])c2)C2CCCCC2)cc1,10,0,.,5,.,.,.,
CCc1nc2ccc(C(=O)Nc3cccc(OC)c3)cn2c1N(CC)Cc1cccc(Br)c1,22*,0,0,11*,-3,12,3,ADAM10 ctr=27*;ADAM17 confirm=12*
O=C(CNc1cc(S(=O)(=O)N2CCCC2)ccc1OCC(F)(F)F)Nc1cccc(C(F)(F)F)c1,26*,-1,0,11*,.,3,0,ADAM10 ctr=41*;ADAM17 confirm=17*
C=CC(=O)Nc1cccc(Oc2cc(Cl)nc3[nH]ccc23)c1,21*,0,0,11*,-1,4,2,ADAM10 ctr=11;ADAM17 confirm=10*
CC(=O)N1c2ccc(S(=O)(=O)N3CCC(C(=O)N4CCN(c5cc(Cl)ccc5C)CC4)CC3)cc2CC1C (centres undefined),23*,1,0,18*,-2,7,1,ADAM10 ctr=30*;ADAM17 confirm=17*
Cc1ccc(N(CC(=O)NCCc2ccc(F)cc2)S(=O)(=O)c2ccc(Cl)c([N+](=O)[O-])c2)c(C)c1,26*,1,0,12*,.,11,2,ADAM10 ctr=29*;ADAM17 confirm=15*
COc1cc(C(O)c2nc(-c3ccc4ccccc4c3)cs2)ccc1F (centres undefined),49*,1,0,23*,-11,11,3,ADAM10 ctr=22*;ADAM17 confirm=15*
COn1c(SC(C)C)nc2ccccc2c1=O,-4,0,.,-3,.,.,.,
Cc1ccc(NS(=O)(=O)c2ccc(N3CCN(c4ccc(O)cc4)CC3)c([N+](=O)[O-])c2)c(C)c1,20*,1,0,10*,-17,6,-1,ADAM10 ctr=32*;ADAM17 confirm=19*
COCC(=O)N1[C@@H]2CN(C(=O)c3ccncc3)c3ccccc3[C@@H]2[C@@H]1CO,.,.,0,.,3,.,.,
COc1ccc(CN2CC3(CCN(C(=O)C4CCOCC4)CC3)c3c(n(C)c4cc(OC)ccc34)[C@@H]2CO)cc1,.,.,0,.,3,.,.,
